# Screening data as filed in PubChem BioAssay.
# TRHR ag – activates the human TRH receptor | TRHR cells, calcium flux fluo-8, FDSS agonist mode | activation, % at 2 µM | hit rate 0.18% among 360,000 | AID 493084; also: 0% is about no effect
#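 TRHR-expressing cells loaded with fluo-8 calcium dye; 23 nL library compound pin-transferred, kinetic FDSS fluorescence (Ex 480/Em 530) recorded about 180 s for agonist-induced calcium release, before a 10 nM TRH EC20 addition for potentiator mode.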
# TRHR enhancer – TRH receptor (human) allosteric enhancement | P34981 | hit rate 0.66% among 360,000 | TRHR cells, fluo-8 calcium fluorescence, EC20 TRH enhancement | enhancement, % at 2 µM | AID 493056; in the data active = enhancement above about 30%; also: 0% is about no effect
#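 TRHR-expressing cells loaded with fluo-8 calcium dye were read kinetically (ex 480/em 530) during compound addition, then stimulated with an EC20 of TRH (10 nM final). Enhancement of the Gq-mediated intracellular calcium response was scored.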
# D1 PAM – enhances dopamine response at the human D1 receptor. hit rate 0.036% among 360,000. HEK293 TREx D1 cells, calcium flux, dopamine EC20 potentiation. P21728. potentiation, % at 10 µM. AID 504651; in the data active = potentiation above about 30%; also: 0% is about no effect
# Target sequence (P21728 whole entry, looked up): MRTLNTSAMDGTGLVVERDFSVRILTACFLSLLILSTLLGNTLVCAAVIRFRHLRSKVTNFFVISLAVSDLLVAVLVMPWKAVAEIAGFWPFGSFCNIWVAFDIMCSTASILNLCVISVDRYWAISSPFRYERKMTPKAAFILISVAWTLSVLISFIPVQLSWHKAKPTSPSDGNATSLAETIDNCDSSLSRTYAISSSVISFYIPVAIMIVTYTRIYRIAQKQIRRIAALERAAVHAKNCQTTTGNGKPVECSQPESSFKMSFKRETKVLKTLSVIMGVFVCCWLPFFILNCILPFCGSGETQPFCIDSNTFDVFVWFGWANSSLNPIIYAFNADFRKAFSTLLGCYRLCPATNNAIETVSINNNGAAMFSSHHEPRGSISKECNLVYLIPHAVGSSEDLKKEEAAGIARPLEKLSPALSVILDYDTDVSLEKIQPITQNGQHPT
# D1 ag – activates the human D1 dopamine receptor; P21728; HEK293 T-REx D1 cells, calcium flux, agonist mode; activation, % at 2 µM; hit rate 1% among 360,000; AID 504660; also: 0% is about no effect
#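 Agonism was scored from calcium flux recorded over 180 s (1 read/s) after pintool compound addition, following a 10-cycle baseline. Cells were inducible force-coupled HEK293 TREx D1, plated overnight at 30 C and loaded with no-wash calcium dye.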
# D1 antag – antagonists of human D1 dopamine receptor; hit rate 3.2% among 360,000; HEK293 TREx D1 cells, calcium flux, dopamine EC80; active compounds read low; P21728; activity change, negative = inhibition, % at 10 µM; in the data active = activity change below about -30%; also: % is scaled to controls: 0 for no effect and ±100 for the full control effect
#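 Inducible Hek293 Trex D1 cells (tetracycline, overnight, 30 C). Calcium dye 30–90 min RT. Antagonist mode: EC80 dopamine added after 180 s compound read.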
# Epigenetic reg – regulators of epigenetic silencing causing reporter derepression in mouse cells; murine LDR cells, GFP reporter derepression, 30 h; Potency, µM (titrated, usually from 53.9 µM), without a hit: top-dose GFP activation, most hits filed as activators; hit rate 0.2% among 280,000; active = well fitted activation curve with a large enough effect; also: potency is read from the fitted curve at half-maximal effect; % of control where 0% means no effect; nearly all actives have a fitted effect of over 60% in size
#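 Murine LDR cells bearing a silenced CMV-driven GFP reporter were exposed to compound for 30 h at 37 C. After PBS washes, GFP-positive cells (20-120 um objects) counted by laser-scanning microplate cytometry.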
# * = called active by the depositor; ? = inconclusive; · = no result given. Hits are enriched below; roughly 4.6% of the tested compounds scored in any of these assays. Rule as the data show it, unless noted: active = activation above about 30%; inactive = the rest.
SMILES,TRHR ag,TRHR enhancer,D1 PAM,D1 ag,D1 antag,Epigenetic reg
N#Cc1ccc(NC(=O)COC(=O)CSc2nnc(-c3ccc(Cl)cc3)o2)cc1,0,-9,-7,10,-37*,-1%
Cc1csc2nc(COC(=O)c3ccccc3NC(=O)COc3ccccc3F)cc(=O)n12,0,9,0,4,4,-1%
O=[S+]([O-])(NC[C@H]1CCC[C@H](CN[S+](=O)([O-])c2c(F)cccc2F)C1)c1ccc2c(c1)OCCO2,1,7,2,7,2,·
O=C1NC(=Nc2ccccc2)/C(=C/c2ccco2)S1,1,-4,-11,6,-37*,-1%
Cc1ccccc1Cn1c(CN2CCC(C(=O)NCCN(C)C)CC2)cc2ccccc21,4,3,-3,45*,-8,-1%
COc1ccc2nc(NC(=O)c3cccc(-c4cc5ccccc5oc4=O)c3)sc2c1,1,0,-7,2,-33*,0%
COc1ccc(CCNc2nccn(-c3ccc(C)c(C)c3)c2=O)cc1OC,0,14,-4,4,-44*,-1%
COc1ccc(-c2nc(NC(=O)Cn3ccc(C(F)(F)F)n3)sc2C)cc1,1,-2,4,2,-40*,-1%
CN(Cc1nc(Cc2ccccc2F)no1)CC1(N2CCOCC2)CCCCC1,1,1,-7,1,0,-1%
C/C(=N\NC(=O)c1c(C)nc2ccccn12)c1ccc(O)cc1O,3,40*,-6,2,-24,·
COC(=O)c1c(NC(=O)c2ccco2)sc2c1CCN(C(C)C)C2,22,-4,0,33*,-17,·
NC(=O)C1CCN(CC(=O)Nc2ccccc2Sc2ccccc2)CC1,0,-3,4,3,3,0%
CCOc1ccccc1C(=O)NC1CCN(Cc2ccccc2)CC1,0,-3,0,0,-31*,·
CCOC(=O)c1cc(-c2ccccc2)n(CC(=O)O)c1C,-1,5,1,2,-9,-1%
O=C(OCn1nnc2ccccc2c1=O)c1ccc(Br)o1,-1,33*,-1,3,4,-1%
Nc1c(S(=O)(=O)c2cccc(Cl)c2)c2nc3ccccc3nc2n1/N=C/c1ccc(O)c(O)c1,1,1,-5,1,-34*,?
C=CCn1c(SCC(=O)NC2CCCCC2)nnc1-c1ccccn1,0,0,-7,3,-32*,·
CNS(=O)(=O)c1cc(-c2nnc(Nc3cc(C)ccc3C)c3ccccc23)ccc1C,0,-2,5,-1,-7,-2%
Cc1ccc2c(c1)C(=O)OC(C(=O)Nc1ccccc1C(=O)O)C2 (centres undefined),-1,-2,2,4,-5,-1%
COc1ccc(CN2CCN(C(=O)c3ccc(CNS(=O)(=O)c4ccc(C)cc4)cc3)CC2)c(OC)c1OC,0,-4,-8,7,-30*,·
CC(C)(C)c1ccc(C(=O)N2CCC(c3nc4ccccc4o3)CC2)cc1,0,-6,-1,-1,-8,-3%
COc1ccc(Nc2cc(C(=O)NCCCN3CCN(c4ccccc4F)CC3)c3ccccc3n2)c(OC)c1,0,-1,-2,0,-42*,-1%
Cc1nn(C)c2c1c(-c1ccccc1)cc(=O)n2C(C)C(=O)NCCc1ccc(Cl)cc1 (centres undefined),0,3,-2,2,-3,0%
Cc1cc2c(s1)c1cnn(Cc3c(C)cc(F)cc3C)c(=O)c1n2C,1,4,2,1,1,·
CCOc1ccc(C(=O)CC(NCc2cccs2)C(=O)O)cc1 (centres undefined),0,0,-1,3,-30*,-1%
CC(C)(C)C(=O)N1CCN(c2ccc(NC(=O)c3ccc4c(c3)OCCO4)cc2)CC1,1,-4,-4,5,-30*,·
CCOc1ccc(S(=O)(=O)NCCC(=O)NCC(c2ccc(F)cc2)N2CCOCC2)cc1 (centres undefined),0,2,-17,1,-78*,·
CC(=O)c1ccc(-n2c(C)c(C(C)=O)c3cc(O)ccc32)cc1,0,3,4,4,-22,·
CCOC(=O)C1CCN(C(=O)CCNS(=O)(=O)c2ccc(C)cc2)CC1,-3,5,-4,1,-21,·
